Test results reported in PubChem BioAssay AID602350 (Broad Institute, 2012).
Results with a measured potency or affinity are listed apart. Active and inactive are the calls of the source.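 The calls were made as follows: active = absorbance falls by 30% or more versus neutral controls, with a potency fitted within twice the top valid dose; inconclusive = no clear call, values can overlap the other calls; inactive = change opposite to expected direction, plus the rest.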

What follows are molecules tested against Protein disulfide-isomerase (Homo sapiens) (UniProt P07237) (assay: PDI inhibitors, insulin aggregation turbidity, dose response, biochemical, absorbance, cherry-picked samples (AID 602350)). Details: recombinant PDI insulin aggregation, absorbance 650 nm, 90 min; series mostly up to 19.5 µM.
Protein disulfide-isomerase (Homo sapiens), sequence (P07237 whole entry, looked up): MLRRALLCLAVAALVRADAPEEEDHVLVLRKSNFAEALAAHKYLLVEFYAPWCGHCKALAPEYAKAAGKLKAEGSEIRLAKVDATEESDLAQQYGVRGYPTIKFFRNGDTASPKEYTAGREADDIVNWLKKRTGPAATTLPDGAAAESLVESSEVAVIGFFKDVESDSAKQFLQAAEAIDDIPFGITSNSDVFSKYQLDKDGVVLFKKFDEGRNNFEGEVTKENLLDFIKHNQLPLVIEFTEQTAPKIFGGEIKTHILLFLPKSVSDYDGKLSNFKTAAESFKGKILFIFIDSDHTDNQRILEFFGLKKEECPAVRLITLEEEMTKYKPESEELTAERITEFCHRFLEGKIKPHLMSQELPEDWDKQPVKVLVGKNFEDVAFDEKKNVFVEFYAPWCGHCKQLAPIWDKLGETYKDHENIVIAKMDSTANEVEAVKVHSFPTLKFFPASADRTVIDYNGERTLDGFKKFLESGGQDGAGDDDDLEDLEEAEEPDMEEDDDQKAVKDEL

outcome, inactive:
CCOC(=O)c1c(CN(C)C)n(-c2ccccc2)c2cc(Br)c(O)cc12
O=C(NN1CC(C(=O)OCc2ccccc2F)CC1=O)c1ccccc1 (centres undefined)
CCOC(=O)c1c(CN2CCN(Cc3ccccc3)CC2)n(C)c2cc(Br)c(OC)cc12
Cc1cc(=O)c(C(=O)Nc2cccc(C(=O)NC3CC3)c2)nn1-c1ccccc1
O=C(NC(Cc1c[nH]c2ccccc12)C(=O)N/N=C/c1cccnc1)c1cccs1 (centres undefined)
CN(C)S(=O)(=O)c1ccc(C(=O)Nc2ccc3nc(N4CCOCC4)sc3c2)cc1
CCOC(=O)C1=C(c2ccccc2)N=c2s/c(=C\c3cccc(O)c3)c(=O)n2C1c1cccs1 (centres undefined)
CCOc1ccc(C(=O)NCC(=O)OCC(=O)N(C)CC(=O)Nc2ccccc2CC)cc1OCC
Cc1ccc(NC(=O)CSC(C)C(=O)OCc2cc(=O)oc3cc(O)ccc23)cc1 (centres undefined)
CN(c1ccccc1)S(=O)(=O)c1cc(C(=O)N2CCN(c3ncccn3)CC2)ccc1Cl
CCCCNC(=O)CCn1c(=O)c2ccccc2n(CC(=O)Nc2ccccc2OCC)c1=O
Cn1nnnc1SCC(=O)Nc1cc(C(F)(F)F)ccc1N1CCOCC1
O=C(c1ccc(OCCN2CCCCC2)cc1)c1c(-c2ccc(O)cc2)sc2cc(O)ccc12
COc1cc2c(cc1OC)C(C)N(CC(=O)Nc1ccc(S(=O)(=O)N3CCCC3)cc1)CC2 (centres undefined)
O=C1NC[C@H](Cc2ccccc2)N(C[C@H]2CCCN2C[C@H](Cc2ccc(O)cc2)N2C[C@H](Cc3ccc(O)cc3)N(CC3CCCCCC3)C(=O)C2=O)C1=O
CNc1ncnc2c1ncn2[C@H]1CN(Cc2cccc3ccccc23)C[C@@H](CO)O1
COc1ccc(CN(C)C[C@@H]2Oc3ccc(NC(=O)Nc4ccccc4)cc3CC(=O)N([C@H](C)CO)C[C@@H]2C)cc1
CC1(C(=O)Nc2cccc3c2CCCC3)CCN1C(=O)c1cccc(F)c1 (centres undefined)
C[C@@H]1CN([C@@H](C)CO)C(=O)c2cc(NC(=O)Cc3cn(C)c4ccccc34)ccc2O[C@@H]1CN(C)S(=O)(=O)c1ccc(F)cc1
C=CCn1c(SCC(=O)Nc2ccc(N(C)C)cc2)nnc1-c1cccc(C)c1
CCOC(=O)c1ccc2c(c1)nc(SCC(=O)N1CCCCC1)n2CC
CCC(=O)Nc1ccc(-c2cc3ccccc3oc2=O)cc1
O=C(/C=C/c1ccccc1)Nc1scc(-c2ccccc2)c1C(=O)O
CCOC(=O)C1(CCOc2ccccc2)CCN(Cc2ccc(C(=O)OC)cc2)CC1
CCc1ccc(NC(=O)Nc2ccncc2)cc1
CCCCN(C(=O)C1=CC=CN2CCS(=O)(=O)N=C12)c1ccccc1
CC(=O)Nc1cccc(NC(=O)CCc2ccccc2)c1
COc1cccc(/C=C2\CCCCC2=O)c1
COc1ccccc1NC(=O)c1ccc(NC(=O)COC(=O)c2cccnc2Cl)cc1
O=C(Cn1nnc2ccccc21)OCC(=O)c1ccccc1
O=C(NCc1ccncc1)Nc1cc(Cl)ccc1Cl
CCOC(=O)C1(CC2CC2)CCN(Cc2cc(Cl)c(O)c(OC)c2)CC1
CC(C)N1CCCC(C)(C(=O)Nc2nc3ccccc3n2C)C1 (centres undefined)
O=C(Nc1nccs1)c1ccc(-c2ccccc2[N+](=O)[O-])o1
Cc1noc(C)c1S(=O)(=O)Nc1ccc2c(c1)CC(=O)N([C@H](C)CO)C[C@H](C)[C@H](CN(C)S(C)(=O)=O)O2
O=C1CC(C(=O)N2CCc3ccccc32)CN1c1ccc(F)cc1 (centres undefined)
COc1ccc(N(Cc2cc3cc(OC)ccc3[nH]c2=O)C(=O)C2CCCO2)cc1 (centres undefined)
CCOc1ccc2nc(SCC(=O)c3ccc(Cl)s3)sc2c1
CCn1c(SCC(=O)NC2CC2)nnc1-c1ccccc1
